Test results as given in PubChem BioAssay AID1347431 (National Center for Advancing Translational Sciences (NCATS), 2020).
The campaign covered roughly 1,200 compounds. Fewer than 10 were called active. These entries were drawn from the full list. A number with no mark means an inactive call. Calls follow the shape of the dose curve; as a rule, active = well fitted curve in the direction sought with a large enough effect; inconclusive = small, poorly fitted or top-dose-only effect, or another doubt; inactive = no such curve, though single readings can be large or run the other way.

Test: Confirmatory qHTS assay for inhibitors of Activation Induced Cytidine Deaminase (AID): UDG signals; also: 0% is about no effect
Conditions: UDG coupled enzyme activity counter-screen; series mostly up to 115 µM; activity change, negative = inhibition: at the top concentration
Text: Assay Provider (PI) Patricia Gearhart Ph.D.
National Institute on Aging
National Institute of Health (NIH), Bethesda, MD
Assay Provider (PI) Rahul Kohli Ph.D.
Perelman School of Medicine
University of Pennsylvania, Philadelphia, PA
Activation-Induced Deaminase (AID) is a cytosine deaminase which converts cytosine into uracil within stretches of ssDNA. The presence of uracil in DNA initiates a cascade of mutagenic DNA repair to introduce point mutations and DNA double strand breaks. Specific targeting of AID to the immunoglobulin heavy chain loci (Igh) promotes mutagenesis in the antibody variable region for somatic hypermutation (SHM) or switch regions leading to class switch recombination (CSR). However, AID also plays a role in accumulating unnecessary mutations across the genome. Mis-targeting of AID results in the initiation of tumor development and leads to greater drug resistance among cancer cells when continually expressed. To identify an AID inhibitor, a small molecule library will be screened in collaboration with NCATS core facility at NIH. To confirm biological function, inhibitors will be examined in an in vitro murine B-cell activation assay and subsequent secondary validation screens. Top molecules will be further screened to identify inhibitory efficacy against a wild type primary splenocytes assay. Using these approaches, we hope to identify a small molecule with great efficacy and low toxicity for use as a molecular probe to further characterize AID's intricacies, or even as a therapeutic.
A FRET based analysis of cytosine deamination, was developed to identify potential inhibitors of AID catalytic activity. This screen has two signal output, Read 1 evaluates the AID inhibition response. The second readout (Read 2) evaluates UDG response and is uses as a counterscreen to exclude false positive inhibitors. Inhibition in AID and inactivity in the UDG signal is the desired outcome for this assay.
SEQUENCE No. (e.g., 1, 2, 3, etc.); […] (e.g., Cells, Incubation, Reagent, etc.); VALUE; DESCRIPTION
1a; Reagent; 3 uL; [4/3x] 1 uM AID/2.67 U/mL UDG
1b; Reagent; 3 uL; 2 U/mL UDG
1c; Reagent; 3 uL; 1 uM AID
2a; Compound; 46 nL; Follow-up plates (0.64 uM - 10 mM)
2b; Control; 46 nL; ATA ([…] - 10 mM)
3; Time; 10 min; incubation at room temperature
5; Time; 4 hr; incubation at room temperature
6; Reagent; 4 uL; [2x] 250 mM NaOH
7; Time; 15 sec; centrifuge at 1000 rpm
8; Time; 30 min; incubation at room temperature
9a; Detection; fluorescence (Read 1: AID); EnVision (PerkinElmer) plate reader, 540 excitation and 590 emission filters
9b; Detection; fluorescence (Read 2: UDG); EnVision (PerkinElmer) plate reader, 560 excitation and 665 emission filters
NOTES (numbers refer to sequence above)
1a; Reagents were dispensed in a medium-binding black solid-bottom Greiner plates (789176F) using a BioRptr liquid dispenser. Dispense 3 uL of [4/3x] 1 uM AID (provided by Kohli lab) and [4/3x] 2 U/mL UDG (NEB M0280L) into columns 1, 2, 5 to 48.
1b; Dispense 3 uL of [4/3x] 2 U/mL UDG into column 3.
1c; Dispense 3 uL of [4/3x] 1 uM AID into column 4.
2a; Compound (7-points [uM]: 0.64; 3.2; 16; 80; 400; 2,000; 10,000; […]) double pin-transferred (Dip Factor = 2) using the Kalypsys (Wako USA) pintool equipped with a 1536 pinhead for a final concentration range of 7.32 nM - 114 uM.
2b; 10 mM Aurintricarboxylic Acid (Sigma A1895) (ATA, 8-point, n = 2, 1:2.5 dilution in column 2) double pin-transferred (Dip Factor = 2) using the Kalypsys (Wako USA) pintool equipped with a 1536 pinhead for a [final] range of 186 nM - 114 uM.
3; Room temperature incubation.
4; Dispense 1 uL of substrate mixture from the Kohli lab [4x] […] DJC20 and [4x] 250 nM DJC23 into columns 1 to 48 .
5; Room temperature incubation.
6; Dispense 4 uL of substrate mixture [2x] 250 mM NaOH into columns 1 to 48.
7; Centrifugation step to remove bubbles.
8; Room temperature incubation
9a; Fluorescence signal (column label AID) was read using the EnVision plate reader. […]

Row | Structure (SMILES) | activity change, negative = inhibition [%]
1 | CCOc1ccc(Nc2c(S(=O)(=O)c3ccc(C)cc3)cnc3ccc(OC)cc23)cc1 | -6.81
2 | CCn1cc2nc(SCc3cccc(C(F)(F)F)c3)n(CCc3ccccc3)c(=O)c2n1 | -6.4
3 | CCCCOc1ccc(C(=O)Nc2ccc(S(=O)(=O)Nc3nc(C)cc(C)n3)cc2)cc1 | 5.37
4 | O=C(O)c1c(-c2ccccc2)oc2ccc(OCc3c(F)cccc3Cl)cc12 | -5.79
5 | O=C1c2ccccc2C(=O)C1(c1ccccc1)N1CCN(c2cccc(C(F)(F)F)c2)CC1 | 4.62
6 | CC(=O)N1CCc2c(sc3c2c(=O)n(Cc2ccccc2)c(=O)n3Cc2cccc(Cl)c2)C1 | -4.28
7 | CCc1ccc(NC(=O)c2cnn(-c3c(C)cccc3C)c2C2CCN(C(=O)OC(C)(C)C)CC2)cc1 | -11.8
8 | CCOc1ccc(CNC(=O)c2c(C)nn(-c3ccc(F)cc3)c2-n2cccc2)cc1 | 6.32
9 | COc1cc2c(cc1OC)C(COc1cc(C)cc(C)c1)N(C(=O)C(C)(C)C)CC2 (configuration not stated) | 6.45
10 | COc1cc(NC(=O)Cn2cc(S(=O)(=O)N3CCC(C)CC3)c3ccccc3c2=O)cc(OC)c1OC | -13.2
11 | COc1ccc(C)cc1N(C)C(=O)c1c2c(nc3ccccc13)C(=O)N(C1CCCCC1)C2 | -0.876
12 | COc1cccc(C(=O)Nc2nc3nc(C)c(Cc4ccccc4)c(=O)n3[nH]2)c1 | 12.2
13 | Cn1c2ccccc2c2c(C(=O)N3CCN(c4cccc(C(F)(F)F)c4)CC3)cn(C3CCCCC3)c(=O)c21 | -7.55
14 | O=C(CSc1nc(-c2ccc(F)cc2)nc2c1Cc1ccccc1O2)Nc1cccc(C(=O)O)c1 | 5.5
15 | CC(C)Oc1ccc(C(=O)NCCc2csc(-c3cccc(F)c3)n2)cc1 | 2.66
16 | CCc1ccc(OCC(=O)N(Cc2ccco2)Cc2ccco2)cc1 | -2.86
17 | Cc1ccc2c(c1)C(c1ccc(F)cc1)N(C(=O)c1ccc(OC(C)C)cc1)CC(=O)N2 (configuration not stated) | -1.56
18 | Cc1ccc(Cl)cc1N1CCN(C(=O)c2nn(C)c3c2CS(=O)(=O)c2ccccc2-3)CC1 | -8.81
19 | CC(C)c1ccc(NC(=O)CSC2=Nc3ccccc3C3=NC(CCC(=O)NCc4ccco4)C(=O)N23)cc1 (configuration not stated) | -3.36
20 | CCOc1ccc(CCNC(=O)c2cn(CC)c3ccc(S(=O)(=O)N4CCCCCC4)cc3c2=O)cc1OCC | -15.9
21 | COc1cccc(CNC(=O)c2oc3ccc4c(c3c2C)C(=O)CC(C)(C)O4)c1OC | 0.26
22 | O=C(NCCn1cc(SCc2ccccc2F)c2ccccc21)c1cccs1 | -4.8
23 | Cc1ccc(Cl)cc1NC(=O)c1oc2c(c1C)-c1[nH]ncc1CC2 | -4.49
24 | CN(C)c1ccc(Nc2ncnc3sc4c(c23)CCCC4)cc1 | 0.0322
25 | CCOC(=O)c1c(Oc2ccc(C(C)=O)cc2)nnc(-c2ccccc2)c1-c1ccccc1 | 2.33
26 | O=C(O)c1ccc2c(c1)N(Cc1ccc(F)cc1Cl)C(=O)c1ccccc1S2 | 12.6
27 | CCCCCN1C(C(=O)c2ccccc2)=C(OC(=O)CC)c2ccccc2S1(=O)=O | -0.103
